Compound activity (PubChem BioAssay)
KCC2 mod – KCC2 (human) Cl- transport modulation; Q9H2X9; KCC2 cells, thallium flux FluoZin-2 fluorescence; B-score of Tl+ flux slope (higher = more flux/activation; lower = inhibition) at 10 µM; hit rate 2.2% among 190,000; AID 1456;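 active = thallium flux slope and its plate-corrected score both differing from the plate sample mean at a set confidence after two filtering rounds, in either direction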;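 also: slope of fluorescence scaled to starting intensity during 10 to 20 s after thallium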
Target sequence (Q9H2X9 whole entry, looked up): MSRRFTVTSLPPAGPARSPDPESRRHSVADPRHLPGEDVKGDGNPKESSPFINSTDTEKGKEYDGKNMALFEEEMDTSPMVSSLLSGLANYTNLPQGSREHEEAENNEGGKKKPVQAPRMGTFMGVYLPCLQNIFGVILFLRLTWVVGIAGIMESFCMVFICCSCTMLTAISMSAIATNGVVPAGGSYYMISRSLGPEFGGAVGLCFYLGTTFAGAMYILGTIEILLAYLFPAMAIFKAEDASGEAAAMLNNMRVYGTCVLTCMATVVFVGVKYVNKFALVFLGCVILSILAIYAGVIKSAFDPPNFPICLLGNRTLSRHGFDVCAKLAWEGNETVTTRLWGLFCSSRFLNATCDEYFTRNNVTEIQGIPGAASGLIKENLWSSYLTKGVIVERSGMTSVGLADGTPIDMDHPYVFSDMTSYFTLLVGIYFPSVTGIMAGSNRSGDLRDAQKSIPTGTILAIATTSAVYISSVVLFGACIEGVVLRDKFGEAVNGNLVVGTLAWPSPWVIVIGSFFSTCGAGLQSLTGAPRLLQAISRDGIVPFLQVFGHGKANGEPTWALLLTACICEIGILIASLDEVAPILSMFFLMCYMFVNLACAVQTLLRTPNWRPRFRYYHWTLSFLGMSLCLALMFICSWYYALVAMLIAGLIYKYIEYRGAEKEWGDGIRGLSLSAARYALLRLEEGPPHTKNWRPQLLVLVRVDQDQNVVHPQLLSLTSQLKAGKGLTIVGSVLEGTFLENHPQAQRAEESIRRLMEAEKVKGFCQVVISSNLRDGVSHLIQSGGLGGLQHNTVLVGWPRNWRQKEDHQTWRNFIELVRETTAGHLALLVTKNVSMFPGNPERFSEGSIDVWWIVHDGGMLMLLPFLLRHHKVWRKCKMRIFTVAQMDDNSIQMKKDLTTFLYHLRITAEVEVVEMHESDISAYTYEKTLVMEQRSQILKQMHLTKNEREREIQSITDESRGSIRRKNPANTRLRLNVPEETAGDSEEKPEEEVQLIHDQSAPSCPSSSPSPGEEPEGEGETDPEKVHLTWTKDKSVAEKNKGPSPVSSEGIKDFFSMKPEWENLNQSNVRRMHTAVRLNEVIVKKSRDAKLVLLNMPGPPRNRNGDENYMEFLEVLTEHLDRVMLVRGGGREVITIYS
PGE2 EP2 inh – inhibitors of human EP2 prostaglandin E2 receptor. AID 1422. P43116. inhibition, % at 25 µM. C6 glioma cells expressing human EP2, cAMP TR-FRET; cells stimulated with saturating PGE2. hit rate 0.52% among 260,000;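 active = percent inhibition above 40 after rounding to a whole number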;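 also: rat C6 glioma host cells with rolipram phosphodiesterase inhibitor present; the protocol text gives 20 µM as final concentration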
S1P3 antagonist – S1P3 (human) receptor antagonism. hit rate 0.27% among 170,000. CHO S1P3 NFAT-BLA reporter, FRET fluorescence, antagonist mode. inhibition, % at 4.98 µM. Q99500;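 active = inhibition above the plate cutoff, the mean inhibition of test wells on that plate plus 3 SD, cut at about 28% in these data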;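 also: cells challenged with S1P at its EC80 of 0.8 µM; blue over green emission ratio from cleaved BLA substrate after 4 h stimulation; 0% = S1P-stimulated wells and 100% = unstimulated DMSO-only wells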
EP2 mod – modulators of human EP2 prostaglandin E2 receptor; P43116; hit rate 0.83% among 260,000; EP2-expressing cells, cAMP HTRF FRET, PGE2 co-stimulation; induction, % at 25 µM; AID 940;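 active = compounds whose cAMP rise, as percent of the full-agonist control response, exceeds 60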;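 also: rat C6 glioma line stably carrying human EP2 under a CMV promoter; the protocol text gives 20 µM as final concentration; 100% = response of wells given 1 µM PGE2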
EP2 confirm – EP2 receptor cAMP induction, counter-screens negative. calls only at 20 µM (by protocol). shares compounds with EP2 mod. hit rate 47% among 1,300. AID 1080. C6 glioma EP2 cells, cAMP HTRF induction; plus low (about EC15) PGE2 agonist;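 active = cAMP induction above 50% in the main assay while under 30% in all four parallel counter assays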;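 also: rat C6 glioma cells stably expressing human EP2 receptor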
KCC2 secondary – confirmation of human KCC2 transport modulators; shares compounds with KCC2 mod; HEK293-KCC2, thallium flux, FluoZin2 fluorescence; stronger effect = higher value; normalised thallium flux (F/F0 slope) at 10 µM; hit rate 15% among 3,700; AID 1713;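 active = thallium flux slope above the same plate's solvent-only control mean plus 3 SD; inconclusive = the two replicate wells disagree; inactive = no significant difference from solvent-only control wells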
KCC2 bumet counter – bumetanide-insensitive thallium flux in KCC2 cells with ouabain, counter-screen; shares compounds with KCC2 mod; HEK293-KCC2 + bumetanide/ouabain, thallium flux FluoZin2; stronger effect = higher value; normalized thallium flux at 10 µM; hit rate 49% among 3,700;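 active = thallium entry rate above the same plate's blocked-transporter control wells by more than 3 SD; inconclusive = the two repeat wells disagree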;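 also: raw slope of fluorescence over initial fluorescence between 10 and 20 s after thallium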
KCC2 sec2 – confirmation of human KCC2 transport modulators | shares compounds with KCC2 mod | HEK293-KCC2, thallium flux FluoZin2 fluorescence; actives lie on both sides; F/F0 rise rate, 10–20 s post-thallium | normalized thallium flux at 10 µM | hit rate 23% among 3,700 | AID 1715;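 active = thallium flux slope more than 3 SD above or below the plate's solvent-only control mean, mostly below; inconclusive = the two repeat wells disagreed; inactive = no significant shift from solvent-only controls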;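 also: raw slope with 0.1% DMSO as baseline and bumetanide as block control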
HEK counter1 – acts in parental HEK cells, KCC2 counter-screen; hit rate 46% among 3,700; thallium flux rate (normalised fluorescence) at 10 µM; HEK293 parental cells, thallium flux FluoZin2, ouabain; baseline-ratio fluorescence slope, 10–20 s after thallium; AID 1716; shares compounds with KCC2 mod;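 active = thallium flux rate significantly above the same plate's solvent-only control wells, beyond their mean plus 3 SD; inconclusive = the two replicate wells gave conflicting results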
KCC2 ouabain – modulates human KCC2 on retest with ouabain; shares compounds with KCC2 mod; HEK293-KCC2, thallium flux FluoZin2 fluorescence; bidirectional: low = inhibitor, high = activator; raw Tl+ flux slope (below DMSO = inhibition, above = activation) at 10 µM; hit rate 48% among 3,700; AID 1717;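 active = thallium flux slope beyond 3 SD from same-plate DMSO control mean in most replicates, usually higher, sometimes lower; inconclusive = repeat tests gave conflicting results; inactive = no significant difference from controls in most replicates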;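 also: slope of initial-normalized fluorescence between seconds 10 and 20 after thallium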
HEK counter2 – parental HEK flux effect, counter-screen 2. hit rate 33% among 3,700. shares compounds with KCC2 mod. HEK293 parental, thallium flux FluoZin-2 fluorescence slope. thallium flux slope at 10 µM;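 active = thallium flux slope above the same plate's solvent-control mean plus 3 SD in both duplicate wells; inconclusive = duplicate wells that disagreed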;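 also: run without ouabain in cells lacking the KCC2 cotransporter; slope of fluorescence scaled to its starting value between 10 and 20 s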
Numbers without * were called inactive; ! = a repeat was not active. Hits are enriched below; roughly 3.1% of the tested compounds scored in any of these assays.

`Cc1nnc(C)n1/N=C/c1ccccc1` gave KCC2 mod -1.2, PGE2 EP2 inh 5 and EP2 mod 27.
`CSc1nc(Oc2ccc(F)cc2)c2ccccc2n1` gave PGE2 EP2 inh 12, EP2 mod 68* and EP2 confirm active.
CCC(=O)N(CCC(Cc1ccccc1)c1ccco1)Cc1ccco1 (configuration not stated) was read as KCC2 mod -3.9*, PGE2 EP2 inh 9, S1P3 antagonist 11, EP2 mod 77*, EP2 confirm inactive, KCC2 secondary 0.0066, KCC2 bumet counter 0.0026*, KCC2 sec2 0.029, HEK counter1 0.0046*, KCC2 ouabain 0.013* and HEK counter2 0.0069*.
For O=c1[nH]c(/C=C\c2ccc(-c3ccc(Cl)cc3)o2)nc(O)c1[N+](=O)[O-] the results were PGE2 EP2 inh 9 and EP2 mod 10.
For CN(CC(=O)Nc1ccccc1-c1ccccc1)Cc1ccccc1Cl the results were KCC2 mod 0.44, PGE2 EP2 inh 4, S1P3 antagonist -1, EP2 mod 71* and EP2 confirm active.
COc1ccc(-c2cc(C(F)(F)F)nc(SCC(=O)Nc3ccccc3SC)n2)cc1OC was read as PGE2 EP2 inh 8 and EP2 mod -18.
For COc1ccc(N2CCN(c3nc4c(c(=O)n(C)c(=O)n4C)n3Cc3ccccc3)CC2)cc1 the results were KCC2 mod 0.12, PGE2 EP2 inh -1, S1P3 antagonist -18, EP2 mod 69* and EP2 confirm inactive.
`CCn1c2ccccc2c2cc(CN3CCc4c(nc(C)[nH]c4=O)C3)ccc21` gave PGE2 EP2 inh 5 and EP2 mod -24.
Screening Cc1ccc(C(=O)OCC(=O)Nc2ccccc2Sc2ccccc2)cc1C returned KCC2 mod 0.29, PGE2 EP2 inh 7, S1P3 antagonist -9, EP2 mod 69* and EP2 confirm active.
For Cc1ccc(S(=O)(=O)N(CC(=O)O)Cc2ccccc2)cc1 the results were KCC2 mod 0.011, PGE2 EP2 inh 5 and EP2 mod 10.
COc1ccc(N(CC(O)CN2CCC(C)CC2)S(=O)(=O)c2ccccc2)cc1 (configuration not stated) was read as PGE2 EP2 inh 7 and EP2 mod -9.
COc1ccc(C2=NN(C(=O)c3cccs3)C(O)(C(F)(F)F)C2)cc1 (configuration not stated) was read as KCC2 mod 4.9*, PGE2 EP2 inh 3, S1P3 antagonist 17, EP2 mod 98*, EP2 confirm active, KCC2 secondary inconclusive, KCC2 bumet counter 0.0093*, KCC2 sec2 0.033, HEK counter1 inconclusive, KCC2 ouabain 0.022 and HEK counter2 0.011.
Cc1ccc(N(C(=O)c2snc(C(N)=O)c2N)C(C(=O)NCCC(C)C)c2ccco2)cc1 (configuration not stated) was read as KCC2 mod -0.66, PGE2 EP2 inh 6, S1P3 antagonist -13, EP2 mod 78* and EP2 confirm inactive.
Screening CCn1c(-c2ccccc2)c(C(=O)CCl)c2ccccc21 returned KCC2 mod -4.3*, PGE2 EP2 inh 12, S1P3 antagonist -6, EP2 mod 78*, EP2 confirm active, KCC2 secondary 0.0055, KCC2 bumet counter 0.0028*, KCC2 sec2 0.029, HEK counter1 0.0049*, KCC2 ouabain 0.017* and HEK counter2 0.008*.
For C/C(CCc1oc2ccc(Cl)cc2c1-c1ccc(C)o1)=N\O the results were KCC2 mod -0.47, PGE2 EP2 inh 6, EP2 mod 65* and EP2 confirm active.
`COC(=O)c1cc2ccsc2n1CC(=O)N(C)c1ccccc1` gave KCC2 mod 1.3, PGE2 EP2 inh 19, S1P3 antagonist 2 and EP2 mod -7.
Cc1ccc(O)c(N=Cc2cc(Cc3ccccc3)cc([N+](=O)[O-])c2O)c1 was read as KCC2 mod -3.8*, PGE2 EP2 inh 6, S1P3 antagonist -18, EP2 mod 69*, EP2 confirm inactive, KCC2 secondary 0.0067, KCC2 bumet counter inconclusive, KCC2 sec2 0.032, HEK counter1 0.0035, KCC2 ouabain 0.014* and HEK counter2 inconclusive.
For CCOC(=O)C1=C(C)N(c2ccc(OC)cc2)C(=O)/C1=C\c1cccs1 the results were KCC2 mod -0.68, PGE2 EP2 inh 2, S1P3 antagonist 3 and EP2 mod 15.
Cc1ccc(C2CC2c2n[nH]c(=S)n2-c2ccc(C)cc2)cc1 (configuration not stated) was read as KCC2 mod 21*, PGE2 EP2 inh 2, EP2 mod 58 and EP2 confirm inactive.
`COc1ccc(OCC(=O)NC(=S)Nc2ccc3c4c(cccc24)CC3)cc1` gave KCC2 mod 29*, PGE2 EP2 inh 18, S1P3 antagonist -8, EP2 mod 68*, EP2 confirm inactive, KCC2 secondary 0.011, KCC2 bumet counter 0.079*, KCC2 sec2 0.035, HEK counter1 0.031*, KCC2 ouabain 0.036* and HEK counter2 0.014*.
C=CCOc1nc(-c2ccncc2)nc2ccccc12 was read as KCC2 mod -2.5, PGE2 EP2 inh 9, EP2 mod 69* and EP2 confirm active.
`O=C(C1=C(O)/C(=C/c2ccc(O)cc2)CCC1)C(F)(F)F` gave KCC2 mod -1.3, PGE2 EP2 inh 16 and EP2 mod -37.
Screening CCC(=O)N1CCN(c2ccc(NC(=O)COc3ccccc3Cl)cc2)CC1 returned PGE2 EP2 inh 8 and EP2 mod 9.
For CCn1c(CSc2nc(C)cc(C)n2)nnc1SCc1ccc(C)cc1 the results were PGE2 EP2 inh 6 and EP2 mod 5.
Screening C=CCn1c(SCC(=O)Nc2ccc3c(c2)OCO3)nc2ccccc2c1=O returned KCC2 mod 0.54, PGE2 EP2 inh 4, S1P3 antagonist -6 and EP2 mod -28.
For CC(=O)c1ccc(NC2OC(O)C(O)C(O)C2O)cc1 (configuration not stated) the results were PGE2 EP2 inh 3 and EP2 mod 0.
